This note sets out measurements from PubChem BioAssay (NCATS).

Inconclusive results are not listed. A number with no mark means an inactive call. Active and inactive are the calls of the source. Calls come from the whole dose curve; as a rule, active = well fitted curve in the direction sought with a large enough effect; inconclusive = small, poorly fitted or top-dose-only effect, or another doubt; inactive = no such curve, though single readings can be large; an effect the other way counts as inactive or inconclusive.

Chain of Protein phosphatase 1D (Homo sapiens) (O15297 whole entry, looked up): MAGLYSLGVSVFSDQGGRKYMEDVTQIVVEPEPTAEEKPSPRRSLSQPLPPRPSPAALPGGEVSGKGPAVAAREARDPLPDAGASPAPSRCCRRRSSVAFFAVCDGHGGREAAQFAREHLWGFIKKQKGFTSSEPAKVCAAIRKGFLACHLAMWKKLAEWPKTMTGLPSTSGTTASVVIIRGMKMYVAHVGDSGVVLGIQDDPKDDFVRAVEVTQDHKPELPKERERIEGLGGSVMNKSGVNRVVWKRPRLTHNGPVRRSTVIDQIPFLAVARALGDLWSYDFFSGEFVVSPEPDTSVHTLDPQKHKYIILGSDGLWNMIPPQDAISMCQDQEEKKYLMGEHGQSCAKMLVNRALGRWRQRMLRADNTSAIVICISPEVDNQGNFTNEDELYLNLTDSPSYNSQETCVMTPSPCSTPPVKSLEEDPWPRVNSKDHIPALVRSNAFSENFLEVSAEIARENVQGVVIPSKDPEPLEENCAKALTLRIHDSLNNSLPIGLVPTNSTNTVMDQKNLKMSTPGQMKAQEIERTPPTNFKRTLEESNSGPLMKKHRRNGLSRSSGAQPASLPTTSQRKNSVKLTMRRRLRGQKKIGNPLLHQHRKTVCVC

Test system in one assay: not listed separately
The assay can be described thus: qHTS to identify inhibitors of the type 1 interferon - major histocompatibility complex class I in skeletal muscle: primary screen against the NCATS Pharmaceutical Collection (AID 1347407).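 Note: luminescence of HiBiT knocked into endogenous HLA-B as interferon-induced MHC class I level; % is set by controls: 0 for no effect and ±100 for the full control effect.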 As to conditions: human skeletal muscle cells, IFN-b-induced MHC-I HiBiT luminescence, 24 h; series mostly up to 45.9 µM; activity change, negative = inhibition: at the top concentration. Put shortly: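 A qHTS format is used: 8-point, 1:5 compound series with 46 uM top final concentration, applied alongside 4 ng/ml IFN-beta to HLA-B*08:01-HiBiT knock-in myoblasts. Luminescence is measured after 24 h treatment.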
In the case of `Cc1ccc(CCn2c3c(c4cc(Cl)ccc42)CN(C)CC3)cn1`, the “activity change, negative = inhibition” value was -15.5%. Turning to `C1N2CN3CN1CN(C2)C3`, the “activity change, negative = inhibition” value is -2.78%. Same read-out and setting: for `O=C(O)[C@@H](O)[C@H](O)[C@H](O)[C@@H](O)C(=O)O` the value was 0.84%; for `C[C@@H](O[C@H]1OCCN(Cc2n[nH]c(=O)[nH]2)[C@H]1c1ccc(F)cc1)c1cc(C(F)(F)F)cc(C(F)(F)F)c1`, -27.2%; for `CSc1ccc(/C=C2/C(C)=C(CC(=O)O)c3cc(F)ccc32)cc1`, -1.05%. Regarding `COc1ccccc1OCC1CNC(=O)O1` (stereo unspecified), the “activity change, negative = inhibition” value is -8.83%.

Regarding `OCc1c[nH]c2ccccc12`, the “activity change, negative = inhibition” value is -20.6% [at 92.2 µM]. For `CCCCCCCC(=O)[O-].CCCCCCCC(=O)[O-].[Zn+2]`, the “activity change, negative = inhibition” value was -3.01%.

`CC(=O)N(CC(=O)N(C)C)c1ccccc1`: the “activity change, negative = inhibition” value is -5.69%.

`CCCCCCn1c(=O)c2c(ncn2C)n(C)c1=O`: the “activity change, negative = inhibition” value is 9.13%. Consider `O=C(CCOCCOCCOCCOCCC(=O)Nc1c(I)cc(I)c(C(=O)O)c1I)Nc1c(I)cc(I)c(C(=O)O)c1I`, for which the “activity change, negative = inhibition” value is -2.49%. The same measure, in the same setting: under `CCN(CC)CC(=O)Nc1c(C)cccc1C(=O)OC` stands -0.24%; under `Oc1ccc(CCNCCCCCCNCCc2ccccc2)cc1O`, -5.31%. Take `O=C(OCCN1CCOCC1)c1cccnc1Nc1cccc(C(F)(F)F)c1`: the “activity change, negative = inhibition” value is -19.7%.

With `O=C(O)Cc1ccc(OCCNC[C@H](O)c2ccccc2)cc1`, the “activity change, negative = inhibition” value is -0.744%. Still for that read-out and setting: for `CN1C(=O)CC(C)(c2ccccc2)C1=O` (stereo unspecified) the value was -9.34%; for `C[N+](C)(CCOc1ccccc1)Cc1cccs1`, -13.9%. Still for that read-out and setting: for `O=C(O)c1ccccc1Nc1cc(Cl)ccc1C(=O)O` the value was 0.376% [at 19 µM].

A further assay concerns the target Protein phosphatase 1D (Homo sapiens) (UniProt O15297). Nature of the assay: RapidFire Mass Spectrometry qHTS Assay for Modulators of WT P53-Induced Phosphatase 1 (WIP1) (AID 1347424).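 For activity change, negative = inhibition: plate controls were DMSO wells for no effect and GSK830371 inhibitor control at 10 µM for full effect.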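 Note: amount of dephosphorylated VEPPL-S-QETFS peptide product formed by WIP1.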 Note: potency is the fitted concentration of half-maximal effect. The settings on record: WIP1 dephosphorylation of phosphopeptide, RapidFire MS; series mostly up to 63 µM; activity change, negative = inhibition: at the top concentration. Put shortly: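 Mass-spectrometric measurement of dephosphorylated peptide after a 5 min room-temperature reaction of 10 nM WIP1 with 2 uM phosphopeptide, following 1 h compound preincubation in 30 mM MgCl2 buffer.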
(In general: In qHTS, concentration-response curves come from the screen itself.)
On to `Oc1cccc2[nH]ccc12`, for which the “activity change, negative = inhibition” value was -9.19%. Still for that read-out and setting: under `CC(=O)Nc1ccc(S(=O)(=O)Nc2cc(C)on2)cc1` stands 0.32%. Still for that read-out and setting: under `CCC(=O)O[C@]1(C(=O)COC)[C@@H](C)C[C@H]2[C@@H]3CCC4=CC(=O)C=C[C@]4(C)C3(F)[C@@H](O)C[C@@]21C` (stereo partly specified) stands 15.6%. For the molecule `CCOC(=O)O[C@]1(C(=O)OCCl)CC[C@H]2[C@@H]3CCC4=CC(=O)C=C[C@]4(C)[C@H]3[C@@H](O)C[C@@]21C`, the “activity change, negative = inhibition” value is 1.34%. On the same count and under the same terms, for `CN(C(=O)C(Cl)Cl)c1ccc(OC(=O)c2ccco2)cc1` the value was -2.43%. Regarding `CCCCCOc1ccc(C2SC(=O)NC2=O)cc1OCC` (stereo unspecified), the Potency is 2510 nM (active). On to `C#CC(C)(CC)OC(=O)c1ccccc1C(=O)O` (stereo unspecified), for which the “activity change, negative = inhibition” value is -2.23%. On to `COc1ccc2cc(C=O)ccc2c1`, for which the “activity change, negative = inhibition” value is -3.63%. Take `CN1CCN(N)CC1`: the “activity change, negative = inhibition” value was 34.6%. `CC(COc1ccccc1)NN` (stereo unspecified): the “activity change, negative = inhibition” value is 5.82%. With `Cc1ccc(CCn2c3c(c4cc(Cl)ccc42)CN(C)CC3)cn1`, the “activity change, negative = inhibition” value is 15.9%. Still for that read-out and setting: under `C1N2CN3CN1CN(C2)C3` stands -17.4%. Turning to `O=C(O)[C@@H](O)[C@H](O)[C@H](O)[C@@H](O)C(=O)O`, the “activity change, negative = inhibition” value was -1.1%.

Turning to `COc1ccccc1OCC1CNC(=O)O1` (stereo unspecified), the “activity change, negative = inhibition” value was -3.04%. As to `CCCCCCn1c(=O)c2c(ncn2C)n(C)c1=O`, the “activity change, negative = inhibition” value was 9.21%. Still for that read-out and setting: for `O=C(CCOCCOCCOCCOCCC(=O)Nc1c(I)cc(I)c(C(=O)O)c1I)Nc1c(I)cc(I)c(C(=O)O)c1I` the value was -1.07%. As for `CCN(CC)CC(=O)Nc1c(C)cccc1C(=O)OC`, the “activity change, negative = inhibition” value was 3.33%. The same measure, in the same setting: under `Oc1ccc(CCNCCCCCCNCCc2ccccc2)cc1O` stands -2.16%.

As to `O=C(OCCN1CCOCC1)c1cccnc1Nc1cccc(C(F)(F)F)c1`, the “activity change, negative = inhibition” value is 16.1%. With `O=C(O)Cc1ccc(OCCNC[C@H](O)c2ccccc2)cc1`, the “activity change, negative = inhibition” value was 4.06%.

In the case of `CN1C(=O)CC(C)(c2ccccc2)C1=O` (stereo unspecified), the “activity change, negative = inhibition” value is 42.5%.

Consider `C[N+](C)(CCOc1ccccc1)Cc1cccs1`, for which the “activity change, negative = inhibition” value is 1%. Still for that read-out and setting: for `O=C(O)c1ccccc1Nc1cc(Cl)ccc1C(=O)O` the value was -0.155% [at 26.6 µM].
